# According to the supplement of paper PMC6555819:
# What was measured:
# Experiment in all cases: PBM binding z-score (relative to random genomic background probes); higher = stronger binding; sequences stand for … in GC…GCGATTGACAGCGTAGAATGAAGG
# [1] = system: FXR:RXRa (NR concentration 270 nM, RXRa partner concentration 90 nM)
# Summary of the method: (§1)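 Probes were double-stranded and carried 34-nt variable regions with direct-repeat seeds, single-nucleotide variants, half-site ablations and random human genomic background sequences, printed on custom Agilent 4×180K protein-binding microarrays. Arrays were incubated 1 h with ligand-free nuclear receptor dimers in PBS pH 7.4, 2% milk, 0.02% Triton X-100, 1 mM DTT, 0.2 mg/mL BSA and 0.4 mg/ml salmon testes DNA. Antibodies against each partner (one per run) detected binding, and scanned fluorescence was regression-normalized. Binding z-scores use the random background probes as reference.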
# [2] = system: LXRa:RXRa (NR concentration 270 nM, RXRa partner concentration 90 nM)
# Summary of the method: as §1
# [3] = system: LXRa homodimer (NR concentration 270 nM)
# Summary of the method: as §1
# [4] = system: LXRb:RXRa (NR concentration 270 nM, RXRa partner concentration 90 nM)
# Summary of the method: as §1
# [5] = system: LXRb homodimer (NR concentration 270 nM)
# Summary of the method: as §1
# [6] = system: PPARa:RXRa (NR concentration 270 nM, RXRa partner concentration 90 nM)
# Summary of the method: as §1
# [7] = system: PPARg:RXRa (NR concentration 180 nM, RXRa partner concentration 90 nM)
# Summary of the method: as §1
# [8] = system: PPARg:RXRa 270nM:90nM, anti-RXR (NR concentration 270 nM, RXRa partner concentration 90 nM)
# Summary of the method: as §1
# [9] = system: PPARg:RXRa 30nM:10nM, anti-RXR (NR concentration 30 nM, RXRa partner concentration 10 nM)
# Summary of the method: as §1
# [10] = system: PPARg:RXRa 90nM:30nM, anti-RXR (NR concentration 90 nM, RXRa partner concentration 30 nM)
# Summary of the method: as §1
# [11] = system: PPARg:RXRa DBDmut IVT, anti-RXR (DBD mutation: RXRa K156A/R161A, NR concentration 270 nM, RXRa partner concentration 90 nM)
# Summary of the method: as §1
# [12] = system: PPARg:RXRa IVT, anti-PPARg (NR concentration 270 nM, RXRa partner concentration 90 nM)
# Summary of the method: as §1
# [13] = system: PPARg DBDmut:RXRa IVT, anti-PPARg (DBD mutation: PPARg1 K132A/R137A, NR concentration 270 nM, RXRa partner concentration 90 nM)
# Summary of the method: as §1
# [14] = system: PPARg DBDmut IVT, anti-PPARg (DBD mutation: PPARg1 K132A/R137A, NR concentration 270 nM)
# Summary of the method: as §1
# [15] = system: PPARg homodimer (NR concentration 180 nM)
# Summary of the method: as §1
# [16] = system: PXR:RXRa (NR concentration 270 nM, RXRa partner concentration 90 nM)
# Summary of the method: as §1
# [17] = system: PXR homodimer (NR concentration 270 nM)
# Summary of the method: as §1
# [18] = system: RARa:RXR (NR concentration 270 nM, RXRa partner concentration 90 nM)
# Summary of the method: as §1
# [19] = system: RARa homodimer (NR concentration 270 nM)
# Summary of the method: as §1
# [20] = system: RARb:RXRa (NR concentration 270 nM, RXRa partner concentration 90 nM)
# Summary of the method: as §1
Sequence,PBM binding z-score [1],PBM binding z-score [2],PBM binding z-score [3],PBM binding z-score [4],PBM binding z-score [5],PBM binding z-score [6],PBM binding z-score [7],PBM binding z-score [8],PBM binding z-score [9],PBM binding z-score [10],PBM binding z-score [11],PBM binding z-score [12],PBM binding z-score [13],PBM binding z-score [14],PBM binding z-score [15],PBM binding z-score [16],PBM binding z-score [17],PBM binding z-score [18],PBM binding z-score [19],PBM binding z-score [20]
TCTGCTAGGTCAGTTGGTCAGCTAGCGAGCTGCC,0.851,0.628,-0.728,0.453,0.185,1.25,0.0409,1.64,1.21,1.31,2.78,3.15,-0.34,-0.0427,-0.0101,0.114,-0.917,0.452,-1.22,3.38
GCTATTAGTGGAAAGGGCAACCGAATGATTCTCG,0.118,0.287,-0.215,0.268,-0.406,1.68,1.88,3.6,1.97,3.34,0.437,0.575,0.104,-0.457,0.772,0.478,-0.0365,0.745,0.726,1.93
ACTAGTTGGGCAGCTGAGGTCACACACAATTCGG,2.42,2.48,1.5,2.74,0.155,3.31,1.34,1.8,0.192,1.26,1.04,1.73,0.77,0.164,2.17,4.46,1.48,4.23,0.707,3.05
CTCGAATGGTCGGTTGAGGTGAGTATACGGATAA,0.27,-0.395,-0.272,-0.377,-0.349,-0.259,-0.0607,-0.192,-0.213,-0.0856,-0.784,0.126,0.733,0.405,-0.164,-0.105,-0.022,0.211,-0.0787,0.283
TCATATAGGTATAGGTGAAAGTCGAACGATATGA,0.449,0.366,-0.346,0.177,-0.47,1.42,1.72,2.44,3.51,3.05,2.01,1.55,0.818,1.13,0.0595,0.316,0.0974,0.665,0.0245,0.587
TGAATGAGGTTATAAGATCAGGGACCGTTGCAAA,1.45,1.26,0.0374,1.01,-0.286,2.6,1.45,2.32,0.865,1.63,1.22,1.99,0.832,-0.0564,0.812,0.874,0.0306,1.43,-0.64,1.33
GCTTGTAGATCAAAGTTAAGAAAGACTAAGCTAA,-0.479,-0.533,-0.585,-0.487,-0.917,1.18,2.55,4.31,2.13,4.45,0.918,0.871,-0.419,0.433,-0.72,-0.462,-0.397,-0.522,-0.688,-0.479
ATACCAAGGTGTTCGTGAGGTCGTTGATACTAAC,1.76,2.11,1.19,1.3,0.178,1.24,0.117,0.343,-0.0462,0.253,-0.0075,0.497,0.822,0.323,0.594,2.41,1.6,2.11,0.456,0.861
TCTTGTCGATCAATAGAGGTTAAGAAAGTGCGCT,0.786,3.69,0.541,1.92,0.134,1.97,0.144,1.76,2.67,1.98,1.37,0.566,1.29,0.928,0.669,2.97,0.471,1.82,-0.217,1.09
ATCTCTAGGGAAGACTCAGTTCAGTGAAGAACGC,-0.235,0.0835,0.196,-0.00503,0.414,-0.566,-0.0585,-0.317,-0.477,-0.307,0.54,0.0201,0.66,0.331,0.641,0.582,1.3,-0.127,0.457,-0.0542
TCTATTAGTCGATTAGGGCAACCGAAACAGCGGA,0.523,0.509,0.385,0.608,0.293,0.759,0.292,2.12,3.61,2.99,2.06,1.15,1.13,0.942,0.0705,0.419,-0.106,0.574,0.642,0.697
CAGACTGGGGCATAAGGTTACCATAAGCCAGCCC,0.722,2.35,-0.275,1.27,-0.727,2.55,3.37,3.96,2.09,3.72,4,4.18,-0.272,-0.433,0.704,0.652,-0.537,1.59,-0.341,1.66
ATCGAAAGGTCCAGGTGAGTATAGAGAAAGGGAA,0.612,0.816,0.0552,0.22,0.494,0.594,0.347,0.503,0.287,0.512,0.212,0.948,0.53,0.059,0.583,0.112,0.251,0.303,0.409,1.24
ATATGTAGGTTAAGGGTCATTCTGGTTGGTTCGC,5.42,4.75,3.48,4.51,1.56,6.65,11.4,9.66,10.5,11.5,7.57,7.51,2.31,1.76,4.67,4.85,1.04,5.63,2.03,3.56
CAAACTAGGTCACAGACGTCAAAGTCCGTGCGTA,4.25,3.06,0.272,2.08,0.253,5.37,8.86,7.39,5.35,7.4,8.58,8.8,3,2.09,2.24,1.72,0.0509,2.65,0.354,4.08
CAAACTAGGTCAAGAGGTCAAAGTACGCTTCCCG,7.11,6.18,5.74,5.71,2.26,6.64,10,8.3,7.25,8.63,8.34,8.65,3.41,3.08,4.62,6.26,3.22,7.37,3.18,5.45
TCATATAGGCAAAAGGTGAAAGTCGGTGTGGTAA,1.44,1.54,-0.253,1.6,-0.167,4.76,7.39,6.76,6.88,8.15,3.66,3.79,0.358,-0.517,1.39,1.27,0.0545,1.81,0.897,1.81
CCAGACAGGTGAGAAGGGAACTCAGCCTCGATTA,-0.0941,-0.0473,0.111,-0.208,-0.526,-0.0624,0.318,0.174,-0.465,-0.306,0.589,0.343,-0.35,-0.943,0.62,-0.225,0.169,-0.0265,0.727,0.228
CCTGACGGGTCACTCCAGGTTATAGCATCGGAGT,3.43,7.46,1.51,4.58,-0.132,3.79,1.84,2.43,0.306,1.44,1.01,2.14,-0.43,-0.483,1.81,4.64,0.176,3.34,-0.12,3.31
ACACGGAGGACAAAGGTCAGAGCTACGCCAGTGA,4.18,4.33,1.74,3.36,0.366,5.18,7.55,7.26,5.39,7.07,0.363,3.8,0.472,-0.253,3.82,3.92,0.625,4.81,1.1,4.58
ACAGACAGGTGAGTGAAGGCAACTCAGCTGGACG,-0.0161,-0.412,-0.593,-0.733,-0.607,-0.0544,0.543,-0.0793,-0.458,-0.591,0.534,0.283,0.108,-0.0836,-0.372,-0.299,-0.329,-0.0789,-0.354,0.403
CGAACTAGGTCATCCAGGACAGAGAATACATTGA,4.18,2.74,0.462,2.08,0.0984,4.79,7.72,6.45,3.83,5.81,8.15,8.34,2.22,1.68,1.64,1.97,1.05,2.45,0.545,3.79
ACAGACGGGTGATGAAGGTAACTCAGGCTATCAT,-0.328,-0.456,-0.165,-0.422,-0.384,-0.198,0.613,-0.161,0.108,-0.458,-0.229,0.424,0.246,-0.242,-0.329,-0.323,-0.116,-0.078,-0.0586,-0.204
GATACAGGGTCAGCTAGAGGCTAGAGTATGGAAA,4.9,2.5,-0.262,2.16,-0.533,4.51,3.64,3.06,0.467,1.89,0.581,2.17,-0.0888,-0.495,2.09,2.29,-0.0961,3.58,1.14,3.88
TCGAGTAGGTTAGTTGGGGCATTCAGCCAACATA,0.131,-0.106,-0.363,0.412,-0.31,0.49,-0.334,0.635,0.877,0.623,2.05,1.73,-0.651,-0.228,0.105,-0.283,-0.15,0.117,-0.0281,0.529
CAAACTAGCTCAAGGTCAAAGTCGGTTTGTGCCA,4.51,5.18,5.93,4.13,1.45,4.17,1.21,2.95,0.947,2.05,1.26,1.78,-0.371,-0.234,2.07,4.39,2.66,4.08,0.525,3.88
AGAATGAGGTTACCAAAGCTCAGGGAAACGCTTG,1.93,3.99,-0.0854,1.96,-0.341,3.46,2.2,2.57,0.532,1.81,3.42,3.11,0.652,0.289,0.125,0.966,-0.338,1.77,-0.239,2.15
CAAACTAGGTCACCGGAAGGCCAAAGTCCGCATG,4.53,3.53,0.418,2.46,0.121,5.08,8.65,7.5,4.66,7.3,8.65,8.96,1.86,0.375,2.09,2.85,-0.0574,3.4,0.162,4.54
